Assay results reported in PubChem BioAssay (Tox21).
“And” between values parts separate entries of the source, which are not always exact repeats. Equal values may be shown once. Results filed as inconclusive are left out. The source holds several records for some structures; these can differ, active in one and inactive in another. The source made the active and inactive calls. Unless noted, calls follow the shape of the dose curve; as a rule, active = well fitted curve in the direction sought with a large enough effect in the repeat runs; inconclusive = weak or mixed curves; inactive = no such curve, though single readings can be large; an effect the other way counts as inactive or inconclusive.

Experiments:
[1] = qHTS assay to identify small molecule antagonists of the estrogen related receptor (ERR) signaling pathway from Tox21 library - cell viability counter screen (AID 1224834); also: nearly all actives have a fitted effect of over 30% in size; also: potency is read from the fitted curve at half-maximal effect
Method in brief: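 Seeded ERR cells were rested 6 h at 37 C/5% CO2 before compounds, positive and negative controls or DMSO were added. Incubation continued for 17.5 h, and viability was then quantified by CellTiter-Fluor fluorescence.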

[2] = molecular target: Luciferin 4-monooxygenase (Photinus pyralis) (UniProt P08659); assay: qHTS assay to identify small molecule inhibitors of firefly luciferase (AID 1224835); also: nearly all actives have a fitted effect of over 25% in size; also: potency is read from the fitted curve at half-maximal effect
Sequence of Luciferin 4-monooxygenase (Photinus pyralis) (P08659 whole entry, looked up): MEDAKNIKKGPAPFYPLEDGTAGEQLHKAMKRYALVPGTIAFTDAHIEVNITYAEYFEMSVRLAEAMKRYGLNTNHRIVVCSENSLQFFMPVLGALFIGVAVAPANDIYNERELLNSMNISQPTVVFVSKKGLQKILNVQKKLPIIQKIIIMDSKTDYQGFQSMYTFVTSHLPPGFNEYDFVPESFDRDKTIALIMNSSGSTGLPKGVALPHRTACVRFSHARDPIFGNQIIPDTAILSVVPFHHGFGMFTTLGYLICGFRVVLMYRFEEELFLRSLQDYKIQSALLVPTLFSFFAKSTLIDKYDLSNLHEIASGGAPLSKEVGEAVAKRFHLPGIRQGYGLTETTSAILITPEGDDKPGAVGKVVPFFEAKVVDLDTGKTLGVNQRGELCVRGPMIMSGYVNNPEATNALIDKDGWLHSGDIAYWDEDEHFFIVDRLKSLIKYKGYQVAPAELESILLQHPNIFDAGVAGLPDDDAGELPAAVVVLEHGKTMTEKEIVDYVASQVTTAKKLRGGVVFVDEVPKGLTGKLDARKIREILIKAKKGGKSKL
Method in brief: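 Biochemical qHTS: compounds run as interplate titrations against purified firefly enzyme, with D-luciferin and ATP each at its KM concentration. Light output recorded by CCD imaging.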

[3] = qHTS assay to identify small molecule agonists of the constitutive androstane receptor (CAR) signaling pathway - cell viability counter screen (AID 1224836); also: nearly all actives have a fitted effect of over 45% in size; also: potency is read from the fitted curve at half-maximal effect
Method in brief: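 HepG2-CYP2B6-hCAR, 2500 cells/well, 4 h pre-incubation; cpd 15 conc + PK11195 0.75 uM final; 23 h, 37 C/5% CO2; CellTiter-Fluor, fluorescence.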

[4] = qHTS assay to identify small molecule antagonists of the constitutive androstane receptor (CAR) signaling pathway - cell viability counter screen (AID 1224837); also: nearly all actives have a fitted effect of over 45% in size; also: potency is read from the fitted curve at half-maximal effect
Method in brief: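 To flag cytotoxic false antagonists, HepG2 hCAR/CYP2B6-2.2kb cells were treated 23 hr with 15-concentration compound series and 50 nM CITCO at 37 C/5% CO2; CellTiter-Fluor fluorescence was the measured end point.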

[5] = molecular target: Nuclear receptor subfamily 1 group I member 3 (Homo sapiens) (UniProt Q14994); assay: qHTS assay to identify small molecule antagonists of the constitutive androstane receptor (CAR) signaling pathway (AID 1224838);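 also: HepG2 cells stably expressing hCAR with CYP2B6 luciferase reporter stimulated by CITCO; nearly all actives have a fitted effect of over 40% in size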
Sequence of Nuclear receptor subfamily 1 group I member 3 (Homo sapiens) (Q14994 whole entry, looked up): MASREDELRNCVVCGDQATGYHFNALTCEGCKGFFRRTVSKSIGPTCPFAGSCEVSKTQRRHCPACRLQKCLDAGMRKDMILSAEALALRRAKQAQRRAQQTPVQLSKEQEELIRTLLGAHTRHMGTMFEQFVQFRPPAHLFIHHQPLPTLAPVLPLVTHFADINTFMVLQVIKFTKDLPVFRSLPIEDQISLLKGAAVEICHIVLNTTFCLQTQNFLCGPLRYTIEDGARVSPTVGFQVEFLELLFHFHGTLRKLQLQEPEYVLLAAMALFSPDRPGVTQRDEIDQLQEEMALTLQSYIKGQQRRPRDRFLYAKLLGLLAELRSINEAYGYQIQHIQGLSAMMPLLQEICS
Method in brief: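 Human hepatoma HepG2 cells expressing hCAR and a CYP2B6 promoter (2.2 kb) luciferase construct; compound titration (15 points) with 50 nM CITCO final, 24 h at 37 C/5% CO2; luminescence via ONE-Glo after 30 min at room temperature.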

[6] = molecular target: Nuclear receptor subfamily 1 group I member 3 (Homo sapiens) (UniProt Q14994); assay: qHTS assay to identify small molecule agonists of the constitutive androstane receptor (CAR) signaling pathway (AID 1224839); also: nearly all actives have a fitted effect of over 15% in size; also: potency is read from the fitted curve at half-maximal effect;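 as to activation: HepG2 cells stably carrying human CAR and a CYP2B6 luciferase reporter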
Method in brief: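 HepG2-CYP2B6-hCAR cells, 2500/well, 4 h pre-incubation; compounds 15 conc.; PK11195 0.75 uM final; 24 h, 37 C/5% CO2; ONE-Glo luciferase read.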

[7] = qHTS assay to identify small molecule antagonists of the estrogen related receptor signaling pathway with the pleiotropic PPARgamma coactivator (PGC) from Tox21 10K library - cell viability counter screen (AID 1224840; active = well fitted cell-killing curve with a large enough effect in the repeat runs, not every such curve was filed as active; also: nearly all actives have a fitted effect of over 40% in size; also: potency is read from the fitted curve at half-maximal effect)
Method in brief: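 Seeded PGC/ERR cells (2,000/well, 6 h, 37 C/5% CO2) get compound by pin tool; 17.5 h incubation at 37 C; CellTiter-Fluor added, 30 min, fluorescence measured.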

[8] = qHTS assay to identify small molecule antagonists of the estrogen related receptor signaling pathway with the pleiotropic PPARgamma coactivator (PGC) from Tox21 10K library (AID 1224841; call rule not given here; also: actives are mostly falling curves and most rising ones were filed inactive; nearly all actives have a fitted effect of over 50% in size; also: potency is read from the fitted curve at half-maximal effect)
Method in brief: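 Test chemicals dissolved in DMSO were applied to pre-incubated (6 h) PGC/ERR cells at 2,000 cells/well for an 18 h, 37 C treatment; reporter luminescence was then read using One-Glo.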

[9] = qHTS assay to identify small molecule agonists of the estrogen related receptor signaling pathway with the pleiotropic PPARgamma coactivator (PGC) from Tox21 10K library (AID 1224842); also: nearly all actives have a fitted effect of over 15% in size; also: potency is read from the fitted curve at half-maximal effect
Method in brief: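 PGC/ERR reporter cell line, 2,000 cells per well, incubated 6 h at 37 C before 23 nL compound in DMSO was added. After 18 h at 37 C, One-Glo luminescence read following 30 min at room temperature.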

[10] = molecular target: Thyrotropin receptor (Homo sapiens) (UniProt P16473); assay: qHTS assay to identify small molecule agonists of the thyroid stimulating hormone receptor (TSHR) signaling pathway (AID 1224843; calls by dose curve; also: nearly all actives have a fitted effect of over 45% in size)
Sequence of Thyrotropin receptor (Homo sapiens) (P16473 whole entry, looked up): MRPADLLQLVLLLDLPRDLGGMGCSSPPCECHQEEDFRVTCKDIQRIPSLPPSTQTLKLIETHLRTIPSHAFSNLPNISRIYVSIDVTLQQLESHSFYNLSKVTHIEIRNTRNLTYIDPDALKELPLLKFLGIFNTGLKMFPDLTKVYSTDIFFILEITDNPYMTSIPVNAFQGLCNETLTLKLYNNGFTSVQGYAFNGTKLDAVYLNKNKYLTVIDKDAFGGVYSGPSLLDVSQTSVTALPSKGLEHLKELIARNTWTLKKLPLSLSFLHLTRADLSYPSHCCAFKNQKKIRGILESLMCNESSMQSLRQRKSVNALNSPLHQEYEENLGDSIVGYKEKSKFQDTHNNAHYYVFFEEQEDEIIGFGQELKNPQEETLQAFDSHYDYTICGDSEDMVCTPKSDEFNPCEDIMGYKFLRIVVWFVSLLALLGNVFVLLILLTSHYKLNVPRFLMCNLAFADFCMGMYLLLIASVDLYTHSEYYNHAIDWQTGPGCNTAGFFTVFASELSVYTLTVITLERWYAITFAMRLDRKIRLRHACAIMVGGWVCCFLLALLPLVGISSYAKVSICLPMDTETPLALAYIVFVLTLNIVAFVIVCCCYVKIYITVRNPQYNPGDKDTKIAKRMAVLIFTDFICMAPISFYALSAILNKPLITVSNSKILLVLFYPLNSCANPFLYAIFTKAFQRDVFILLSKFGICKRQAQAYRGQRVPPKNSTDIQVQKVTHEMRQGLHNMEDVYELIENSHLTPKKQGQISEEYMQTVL
Method in brief: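 HEK293/TSHR, 800 cells/well; cpd 30 min RT; add cAMP-d2 + anti-cAMP-cryptate, 1 h RT; fluorescence read on plate reader. 15-pt titration, n=3.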

[11] = qHTS assay to identify small molecule agonists of the hypoxia (HIF-1) signaling pathway - cell viability counter screen (AID 1224844; calls by dose curve; also: nearly all actives have a fitted effect of over 50% in size; also: potency is read from the fitted curve at half-maximal effect)
Method in brief: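 HRE-bla ME-180; 0.5% dFBS; cpd 17 h, 37C, 5% CO2; CellTiter-Glo lum., 30 min RT, post-FRET read, same wells.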

[12] = qHTS assay to identify small molecule agonists of H2AX (AID 1224845; active = well fitted activation curve with a large enough effect in the signal ratio in the repeat runs, not every such curve was filed as active; the % refers to the signal ratio)
Method in brief: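 Wild-type CHO-K1 cells, plated overnight, exposed 3hr at 37C to 15 concentrations (0.76% DMSO final). Lysed, then HTRF anti-pH2AX (S139) cryptate and anti-H2AX-d2 antibodies, 24 hr room temperature; 665/620 nm emission read.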

[13] = qHTS assay to identify small molecule agonists of the hypoxia (HIF-1) signaling pathway (AID 1224846; active = well fitted activation curve with a large enough effect in the signal ratio in the repeat runs, not every such curve was filed as active; the % refers to the signal ratio; also: potency is read from the fitted curve at half-maximal effect)
Method in brief: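 Reporter induction in HRE-bla ME-180 cells is taken as agonism: cells sit 5 hrs after plating, receive compounds or DMSO only, incubate 17 hrs at 37C under 5% CO2, and are loaded with CCF4-AM for beta-lactamase FRET measurement.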

[14] = qHTS assay to identify small molecule agonists of H2AX - cell viability counter screen (AID 1224847; calls by dose curve; also: nearly all actives have a fitted effect of over 30% in size; also: potency is read from the fitted curve at half-maximal effect)
Method in brief: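 Cells plated first: CHO-K1, 1000 per well in 10% FBS medium, incubated overnight at 37C. Then 15-point compound titration added (final DMSO 0.76%) for 3 hr. Finally CellTiter-Glo added and luminescence read.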

[15] = qHTS assay to identify small molecule antagonists of the estrogen related receptor (ERR) signaling pathway from Tox21 library (AID 1224848); also: nearly all actives have a fitted effect of over 50% in size; also: potency is read from the fitted curve at half-maximal effect
Method in brief: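 Compounds dissolved in DMSO are pin-transferred onto ERR reporter cells (2,000 per well) that have settled for 6 h at 37 C. Plates then incubate 18 h at 37 C before ONE-Glo luciferase reagent and a luminescence read 30 min later.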

[16] = qHTS assay to identify small molecule agonists of the estrogen related receptor (ERR) signaling pathway from Tox21 library (AID 1224849; calls by dose curve; also: nearly all actives have a fitted effect of over 15% in size); conditions: ERR reporter cell line, ONE-Glo luciferase, 18 h
Method in brief: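 Tox21 compounds tested for ERR agonism in an NTP reporter cell line: 18 h treatment at 37 C, then ONE-Glo luminescence.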

[17] = qHTS RealTime-Glo MT Cell Viability Assay in HepG2 cells - 24 hour (AID 1224867); also: nearly all actives have a fitted effect of over 50% in size; also: potency is read from the fitted curve at half-maximal effect
Method in brief: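 HepG2 cells (600/well) were dispensed with RealTime-Glo reagents, incubated 5 h at 37 °C, then treated with compounds in DMSO for up to 40 h. Nonlytic NanoLuc luminescence reflecting viable cells was read at each stated time point.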

[18] = qHTS RealTime-Glo MT Cell Viability Assay in HEK293 cells - 32 hour (AID 1224868); also: nearly all actives have a fitted effect of over 50% in size; also: potency is read from the fitted curve at half-maximal effect
Method in brief: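 HEK293 cells seeded with NanoLuc/prosubstrate reagent, rested 5 h at 37 C, then dosed and kept at 37 C up to 40 h. Nonlytic real-time luminescence from viable cells read at 0, 8, 16, 24, 32 and 40 h.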

[19] = A CellTox Green Cytotoxicity Assay to monitor cytotoxicity in HEK293 cells - 0 hour (AID 1224869); also: nearly all actives have a fitted effect of over 50% in size; also: potency is read from the fitted curve at half-maximal effect
Method in brief: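 Tox21 screen in HEK293: membrane-impermeant cyanine dye fluoresces on binding dead-cell DNA; compound pinned 5 h post-seeding, plates held at 37 C, signal read repeatedly through 40 h.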

[20] = qHTS assay to identify small molecule agonists of the estrogen related receptor signaling pathway with the pleiotropic PPARgamma coactivator (PGC) (AID 1224823)
Method in brief: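 Luminescence readout (One-Glo, 30 min RT) from PGC/ERR cell line treated 18 h at 37 C with pin-tool-delivered DMSO compound solutions; cells plated 6 h before dosing. Quantitative HTS format.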
% is scaled to controls: 0 for no effect and ±100 for the full control effect.

CC(=O)C1(C)CC2=C(CCCC2(C)C)CC1C (centres undefined)
inactive: Potency [1] | Potency [2] | Potency [3] | Potency [4] | Potency [5] | Potency [6] | Potency [7] | Potency [8] | Potency [9] | Potency [10] | Potency [11] | outcome [12] | Potency [13] | Potency [14] | Potency [15] | activity change, positive = activation ([16]; at 92.4 µM (top of the series)) 8.11% and 5.11% | Potency [17] | Potency [18] | Potency [19]

CC(C)OC(=O)C(C)(C)Oc1ccc(C(=O)c2ccc(Cl)cc2)cc1
inactive: Potency [1] | Potency [3] | Potency [4] | Potency [5] | Potency [7] | Potency [10] | Potency [11] | outcome [12] | Potency [17] | Potency [19]
active: Potency [2] 34.7 µM | Potency [6] 54.5 µM and 26.6 µM | Potency [14] 50.5 µM | Potency [18] 21.9 µM and 10.7 µM

CC(C(=O)O)c1cccc(C(=O)c2ccccc2)c1 (centres undefined)
inactive: outcome [20] | Potency [1] | Potency [3] | Potency [4] | Potency [7] | Potency [8] | Potency [9] | Potency [10] | Potency [11] | outcome [12] | Potency [14] | Potency [15] | activity change, positive = activation ([16]; at 42.5 µM (top of the series)) 0.181% | activity change, positive = activation ([16]; at 92.4 µM (top of the series)) 2.6% | Potency [17] | Potency [18] | Potency [19]

CCCC(=O)O
inactive: Potency [1] | Potency [2] | Potency [3] | Potency [4] | Potency [5] | Potency [6] | Potency [7] | Potency [8] | Potency [9] | Potency [10] | Potency [11] | outcome [12] | Potency [13] | Potency [14] | Potency [15] | activity change, positive = activation ([16]; at 92.4 µM (top of the series)) 4.22% and -0.802% | Potency [17] | Potency [19]

CC(C)Oc1ccc2c(=O)c(-c3ccccc3)coc2c1
active: Potency [2] 1.38 µM and 1.55 µM | Potency [6] 1.5 µM and 2.11 µM | Potency [9] 2.66 µM and 2.98 µM | activity change, positive = activation ([16]; at 42.5 µM (top of the series)) 38.2% and 33.2%
inactive: Potency [1] | Potency [3] | Potency [4] | Potency [5] | Potency [7] | Potency [8] | Potency [10] | Potency [11] | outcome [12] | Potency [13] | Potency [14] | Potency [15] | Potency [17] | Potency [19]

Brc1cc(Oc2cc(Br)c(Br)c(Br)c2Br)c(Br)c(Br)c1Br
inactive: Potency [1] | Potency [2] | Potency [3] | Potency [4] | Potency [5] | Potency [6] | Potency [7] | Potency [10] | Potency [13] | Potency [14] | Potency [17] | Potency [19]
49.2 µM (active) and inactive: Potency [11]

CC1=CC2C3CC(C=C3C)C2C1 (centres undefined)
inactive: Potency [1] | Potency [2] | Potency [3] | Potency [4] | Potency [5] | Potency [6] | Potency [7] | Potency [8] | Potency [9] | Potency [10] | Potency [11] | outcome [12] | Potency [13] | Potency [14] | Potency [15] | activity change, positive = activation ([16]; at 92.4 µM (top of the series)) 0.676% and -14.6% | Potency [17] | Potency [18]
inactive and 38.9 µM (active): Potency [19]

CCCCC(CC)COCC1CO1 (centres undefined)
inactive: Potency [1] | Potency [2] | Potency [3] | Potency [4] | Potency [5] | Potency [6] | Potency [7] | Potency [8] | Potency [9] | Potency [10] | Potency [11] | outcome [12] | Potency [13] | Potency [14] | Potency [15] | activity change, positive = activation ([16]; at 92.4 µM (top of the series)) 1.35% and -0.071% | Potency [17] | Potency [18] | Potency [19]

Nc1ncn([C@@H]2O[C@H](CO)[C@@H](O)[C@H]2O)c(=O)n1
inactive: outcome [20] | Potency [2] | Potency [6] | Potency [7] | Potency [9] | Potency [10] | outcome [12] | Potency [14] | activity change, positive = activation ([16]; at 42.5 µM (top of the series)) -50.1% | activity change, positive = activation ([16]; at 92.4 µM (top of the series)) -55.9% | Potency [17] | Potency [18] | Potency [19]
active: Potency [1] 2.17 µM and 3.76 µM | Potency [3] 5.96 µM | Potency [4] 4.86 µM | Potency [8] 2.73 µM and 7.5 µM | Potency [11] 13.8 µM | Potency [15] 864 nM and 1.19 µM

c1ccc2c(c1)Oc1ccccc1S2
inactive: Potency [1] | Potency [3] | Potency [4] | Potency [5] | Potency [6] | Potency [7] | Potency [10] | Potency [11] | outcome [12] | Potency [13] | Potency [14] | Potency [17] | Potency [19]
active: Potency [2] 72.1 µM

c1ccc2c(c1)c1cccc3ccc4cccc2c4c31
inactive and 17.4 µM (active): Potency [18]
active: Potency [6] 13.6 µM and 27.3 µM
43.4 µM (active) and inactive: Potency [13]
inactive: Potency [1] | Potency [2] | Potency [3] | Potency [4] | Potency [5] | Potency [7] | Potency [10] | Potency [11] | Potency [14] | Potency [17] | Potency [19]

CCCCc1oc2ccccc2c1C(=O)c1cc(I)c(OCCN(CC)CC)c(I)c1
inactive: outcome [20] | Potency [2] | Potency [8] | Potency [9] | Potency [10] | activity change, positive = activation ([16]; at 42.5 µM (top of the series)) -36% and -39.6% | Potency [19]
active: Potency [1] 48.9 µM and 29.8 µM | Potency [4] 43.6 µM | Potency [7] 43.6 µM | Potency [11] 27.8 µM and 21.3 µM | Potency [14] 80.7 µM and 43.8 µM | Potency [15] 48.9 µM and 29.8 µM | Potency [17] 39.2 µM and 23.9 µM | Potency [18] 34.9 µM and 23.9 µM
